This is an account of results in PubChem BioAssay AID493085 (Broad Institute, 2011).

The whole screen tested about 2,400 compounds, of which about 360 (15%) were called active. Inconclusive results (about 5%) are left out. Only a sample is shown. Measured potencies and affinities stand elsewhere. A number with no mark means an inactive call.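 Rule for the calls: active = falling-signal curve with half-maximal concentration at or below ten times the top tested dose; inconclusive = flat fit at 30 to 70% inhibition, or poor fit; inactive = signal rise, flat within 30%, or potency beyond limit.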

The test in a line: dox-induced RFP signal loss in R4-3T3 cells – cell-based, NIH3T3 R4, HSE-GFP and Tet-On RFP, cherry-pick, set 3, dose response (AID 493085).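 Note: cells heat shocked 2 h at 42 °C with doxycycline to induce reporters; 0% = neutral control wells and -100% = didemnin B control at 400 nM.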 Conditions: NIH3T3 R4 HSE-GFP/Tet-RFP reporter, fluorescence, 48 h; series mostly up to 19.5 µM; activity change, negative = inhibition: at the top concentration.
On to `CCN(CC)C(=O)COC(=O)c1ccc(C)c(NC(=O)c2ccco2)c1`, for which the “activity change, negative = inhibition” value was 2.46%.

With `CN1CCN(C(=O)/C(=C\c2cccs2)NC(=O)c2ccco2)CC1`, the “activity change, negative = inhibition” value was 0.189%. Next, `Cc1ccc(N(Cc2cc3ccc(C)cc3[nH]c2=O)C(=O)c2cccs2)cc1`: -2.97%; `CC1CCCN(c2ncnc3c2cnn3-c2ccc(Cl)cc2)C1` (centres undefined): -12.2%.

Turning to `CCOC(=O)N1CCC(Nc2ncnc3c2cnn3-c2ccc(Cl)cc2)CC1`, the “activity change, negative = inhibition” value was 12.7%. In the case of `c1ccc2c(Nc3nc(-c4ccncc4)nc4ccccc34)cccc2c1` it was 4.7%; in that of `COc1cc(CCCN2CCNC[C@@H]2Cc2ccc(O)cc2)cc(OC)c1OC`, 15.6%. With `O=C(COC(=O)c1ccccc1-n1cnnn1)c1ccc(F)cc1`, the “activity change, negative = inhibition” value was 5.1%.

`COc1cccc(-n2c(N)c(-c3nc4ccccc4[nH]3)sc2=S)c1`: the “activity change, negative = inhibition” value was -11.7%. Next, `COc1ccc(/C=C/C(=O)NC(=S)NCCc2ccc(OC)c(OC)c2)cc1`: -0.406%; `COc1ccc(CC(=O)Nc2cc(C)on2)cc1`: 6.1%.

For the compound `COc1ccc(Nc2nc(Nc3ccc(OC)cc3)nc(-n3[nH]c(=O)c(C)c3C)n2)cc1`, the “activity change, negative = inhibition” value was 8.07%. Regarding `COc1ccccc1C(O)(C(=O)N(NC(C)=O)c1ccccc1)c1ccccc1OC`, the “activity change, negative = inhibition” value was -9.05%. For the compound `Cc1cccc(-c2nnc(NC(=O)c3cccs3)s2)c1`, the “activity change, negative = inhibition” value was -3.98%. In the case of `Cc1c(C(=O)Nc2ccc(F)cc2)sc2ncn(CC(=O)N3CCCCC3)c(=O)c12` it was 2.93%; in that of `O=C(Nc1cccc(S(=O)(=O)N2CCOCC2)c1)c1ccccn1`, -1.87%; in that of `O=[N+]([O-])c1ccc(NCCOc2ccccc2Cl)nc1`, -4.68%. Turning to `O=[N+]([O-])c1cccc(-c2nnc(-c3ccccc3)o2)c1`, the “activity change, negative = inhibition” value was -12.8%. Take `O=C(c1cccs1)n1nc(-c2ccco2)nc1SCc1ccccc1`: the “activity change, negative = inhibition” value was -5.18%.

Regarding `NNC(=O)c1ccc(O)cc1O`, the “activity change, negative = inhibition” value is 9.83%. In the case of `COc1cc(=O)[nH]c(SCC(=O)Nc2nc3c(s2)CCCC3)n1` it was -0.723%. Take `CN(C)CCNC(=O)c1cc2c(s1)-c1ccc(Cl)cc1SC2`: the “activity change, negative = inhibition” value was 14.3%. For `CCCCC(=O)Nc1cccc(NC(=O)c2cccc(Br)c2)c1`, the “activity change, negative = inhibition” value is 8.02%. In the case of `Cc1ccc(-c2csc(NC(=O)c3ccc(S(=O)(=O)N4CCc5ccccc54)cc3)n2)cc1` it was -13.1%; in that of `O=C(Nc1nc(-c2cccs2)cs1)c1ccc(Cl)s1`, -3.26%; in that of `O=C(Nc1nncs1)c1ccc(F)c(S(=O)(=O)N2CCCCC2)c1`, -13.1%. As for `COc1cc2c(cc1OC)C(C(=O)NC1CC1)C1c3ccccc3CCN1C2=O` (centres undefined), the “activity change, negative = inhibition” value was -14.3%. As to `NC(=S)N/N=C/c1cc([N+](=O)[O-])ccc1OCCOc1ccccc1`, the “activity change, negative = inhibition” value is 16.2%. In the case of `CCC(C)c1ccc(OCc2ccc(C(=O)O)o2)cc1` (centres undefined), the “activity change, negative = inhibition” value was -8.68%.

As to `NS(=O)(=O)c1cccc(NC(=O)CNC(=O)CC23CC4CC(CC(C4)C2)C3)c1`, the “activity change, negative = inhibition” value was -9.43%. In the case of `CCOc1ccccc1C(=O)Nc1ccc(NC(=O)c2ccccc2)cc1`, the “activity change, negative = inhibition” value was 6.61%. Next, `Cc1cc(C(=O)COC(=O)c2ccco2)c(C)n1Cc1ccco1`: 0.924%; `C=CCOc1ccn(C)c(=O)n1`: 0.171%.

As for `O=C1OC2(CCCCC2)OC(=O)C1=CNc1nccs1`, the “activity change, negative = inhibition” value is -3.79%. With `Cc1ccc(C)c(N2CCN(CCN3CCCCC3)CC2)c1`, the “activity change, negative = inhibition” value was -5.89%. In the case of `Oc1ccccc1-c1nnc(-c2ccc(C(F)(F)F)cc2)o1` it was 0.933%. Take `COC(=O)C1=C(C)Nc2c(c(=O)n(C)c(=O)n2C)C1c1cccc(O)c1` (centres undefined): the “activity change, negative = inhibition” value is -4.13%.

With `CCC(=O)N1C(C(=O)N2CCCC2)CSC1c1ccc(OC)cc1` (centres undefined), the “activity change, negative = inhibition” value is 20.6%. For the compound `CNC(=O)Cn1nc(C)c2ccccc2c1=O`, the “activity change, negative = inhibition” value was 6.08%. For the compound `O=C(CNC(=O)C12CC3CC(CC(C3)C1)C2)NCc1ccccc1`, the “activity change, negative = inhibition” value was -1.98%.

For the compound `Cc1cc(C)cc(N(CC(=O)Nc2ccc(Br)cc2)S(=O)(=O)c2c(C)[nH]c(=O)[nH]c2=O)c1`, the “activity change, negative = inhibition” value is 3.96%. For the compound `CCOc1ccccc1Nc1nnc(SCc2nnc(-c3cc(OC)c(OC)c(OC)c3)o2)s1`, the “activity change, negative = inhibition” value is -1.36%. Next, `COc1ccc(-n2c(-c3cccc(OC)c3)nc(=S)c3c2CCCC3)cc1`: -11.1%; `COc1ccc(N2C(=O)C(C)(C)C2c2c(O)ccc3ccccc23)cc1` (centres undefined): -9.55%.
